Measured values as given in ChEMBL document CHEMBL4513216, “Probing the Open Global Health Chemical Diversity Library for Multistage-Active Starting Points for Next-Generation Antimalarials” (ACS Infect Dis, 2020).
In all, about 68,000 compounds went through this assay and about 2,700 (4%) showed an effect of 50% or more. For the sample, strong results were picked, then their nearest neighbours and some compounds at random.

System: Plasmodium berghei
Assay: Screen against P. berghei liver stage (PbLuc), transformed with Luciferase, at 2uM
Format: functional, HepG2
Settings: tested at 2 uM

SMILES | INHIBITION
CC(=O)N1CCC(c2nn(C)c(=O)n2-c2ccccc2)CC1 | 64.06%
Cc1nc(CNC(C)c2cccc(N3CCCC3=O)c2)cs1 (configuration not stated) | 65.57%
O=C(C1CC1)N1Cc2[nH]nc(COCc3cccnc3)c2C1 | -14.61%
O=C(C1CCCO1)N1CCc2ncnc(NC3CCC3)c2CC1 (configuration not stated) | 46.32%
Cn1c(CN2CCCC2c2noc(C3CC3)n2)cc(=O)n(C)c1=O (configuration not stated) | 12.91%
CCN1C(=O)CCC12CCCN(CCc1ccccc1)C2 (configuration not stated) | 56.76%
COc1ncc(CN2CCC3(CCNC(=O)CC3)CC2)cn1 | 0.85%
O=C1N(Cc2ccc(F)c(F)c2)CCCC1(O)CNCc1cccnc1 (configuration not stated) | -0.06%
CCc1cc(NCCN2CCNC2=O)n2nc(C)c(C)c2n1 | -35.07%
CN(Cc1cccc(F)c1)S(=O)(=O)N1CCOCC1 | 46.57%
COCCN(Cc1ccoc1)C(=O)CSc1ccc(F)cc1 | 12.7%
O=C(c1ccoc1)N1CCc2ncc(Cn3cccn3)n2CC1 | 50.17%
COc1cc(CNc2cnn(CC(F)F)c2)ccc1O | 19.18%
Cn1c(CN2CCC(OCc3cccnc3)CC2)cc2ccccc21 | 29.36%
COCc1n[nH]c2c1CN(Cc1cccs1)C2 | 56.21%
COc1cc(F)cc(NC(=O)NCc2cccc(N(C)C)n2)c1 | 23.92%
CN(C)CC1CSCCCN1C(=O)c1ccc(-n2cccc2)cc1 (configuration not stated) | 15.49%
CN(C)CC(=O)N1CCOCC(Cc2ccccn2)C1 (configuration not stated) | 54.44%
CCn1cnnc1CNC(=O)c1cc(Cl)ccc1O | 2.1%
COc1ccc2c(=O)ccn(CC(=O)O)c2c1 | 16.54%
Cc1ccc(S(=O)(=O)NC(=O)CCOCc2ccccc2)s1 | 53.13%
CC(C)c1cc(NC2CCCN(C(=O)c3cccs3)C2)ncn1 (configuration not stated) | -13.8%

SMILES | INHIBITION
CS(=O)(=O)NCCCNC(=O)c1cccnc1O | -55.03%
N#CCCN(CC1CCOC1)Cn1ccc(-c2cccs2)n1 (configuration not stated) | -42.48%
Cc1cc(C)n(CC(=O)N2C[C@H]3CC[C@@H](C2)N(CC2CCC2)C3)c(=O)n1 | 41.07%
CN(Cc1ccco1)Cc1ccccc1CNC(=O)c1cnc[nH]1 | 21.27%
CN1[C@H](Cn2cncn2)C[C@@H]2CN(Cc3cccc(C#N)c3)CC[C@@H]21 | 12.3%
OC(CN1CCN(CC2CC2)CC1)c1ccc(Br)cc1 (configuration not stated) | 50.32%
CC1(C)CNC(=O)c2nc(C3CCN(C(=O)C4CC4)CC3)[nH]c2C1 | 33.4%
CN(C)S(=O)(=O)N1CCC(c2ccncn2)CC1 | -5.42%
Cc1cc(C)n(C2CN(CC(O)c3ccc(F)cc3)C2)n1 (configuration not stated) | -26.11%
Cc1cn2nc(N3CCCC3C(=O)N3CCN(C)CC3)sc2n1 (configuration not stated) | 7.67%
O=C(COC1CCCC1)Nc1ncn(CC(=O)N2CCCCCC2)n1 | 22.29%
Cc1cc(C)c2c(c1)C(CC(=O)O)C(=O)N2 (configuration not stated) | 52.38%
Cn1c(N2CCOCC2)nc2cc(C(=O)N3CCC(O)(CO)C3)ccc21 (configuration not stated) | -2.63%
CCC(C)N(Cc1ccncc1)C(=O)CCSC (configuration not stated) | -20.95%
COc1cccc(CN2CCC3(COCc4cnc(N(C)C)nc43)C2)c1 (configuration not stated) | 23.93%
FC(F)(F)CCc1ccnc(NCc2csc(N3CCOCC3)n2)n1 | -17.11%
Cc1c(C(=O)NCCC(=O)N2CCCC2)cccc1-c1ccccn1 | 59.67%
O=S(=O)(c1ccccc1)N1CCC2(CCCN2Cc2cccc(Cl)c2)C1 (configuration not stated) | 35.26%
O=C(c1ccco1)N1CC2(CCNCC2)c2cc(Cl)ccc21 | 34.18%
Cc1ccc(C)c(C(=O)Nc2ccc(OC3CCN(C)CC3)cc2)c1 | 29.71%
Cc1nc2c(c(N(C)Cc3ccccc3-n3cccn3)n1)CCNCC2 | -19.21%
Cc1ccc(-c2cc(CNC(=O)NC3CCCCNC3=O)on2)cc1 (configuration not stated) | 55.7%

SMILES | INHIBITION
Cc1nnc2n1CCN(CCC(=O)Nc1sccc1C#N)C2 | -7.41%
CCn1nc(C)c(NC(=O)C(C)C)c1C | 12.62%
Cc1cc(C(=O)NCCN2CCC(C)CC2)nn1C(C)(C)C | 10.1%
COCc1cccc(NC(=O)NCCCN(C)S(C)(=O)=O)c1 | 30.98%
CN(C)Cc1nn(C)c2c1CCN(C(=O)c1cccnc1)C2 | 47.97%
CCN(Cc1noc(CC(C)C)n1)C[C@]1(O)CCCN2CCCC[C@@H]21 | 6.33%
O=C(C1CCCC1)N1CC2(CCN(C3COC3)C2)OCc2ccccc21 (configuration not stated) | 12.39%
CC(C)Oc1cc(N2CC[C@H](CO)[C@@H](O)C2)nc(N)n1 | -1.63%
COc1ccc(F)cc1S(=O)(=O)N1CCC(OC)CC1 | 28.55%
CCNC(=O)N(C)C(c1ccccc1)c1ccccn1 (configuration not stated) | -18.26%
COCCN1CC[C@@H]2OC(COCC(=O)N3CCCC3)CC[C@@H]21 (some centres not stated) | 51.05%
CC(C)c1ncc2c(n1)CN(Cc1nc(Cc3ccccc3)no1)CC2 | 6.12%
CC(Cn1cccn1)NCc1nc(-c2cccnc2)no1 (configuration not stated) | -15.36%
C=C(C)COc1cccc(CN(CC)Cc2noc(C)n2)c1 | 36.28%
CC(C)N1CCc2c(CN(C)Cc3ccco3)cncc2C1 | 16.48%
CC(Cc1ccccc1F)NC(=O)CCC1=NC(=C2N=CN=N2)NO1 (configuration not stated) | 24.12%
Cc1nnc(C(C)N(C)Cc2c(C)nn(-c3ccccc3)c2C)o1 (configuration not stated) | 52.08%
CS(=O)(=O)N1CCC(NC(=O)COc2ccc(Cl)cc2)CC1 | 54.86%
CCO[C@H]1CO[C@@]2(CCN(Cc3ccc4c(c3)OCO4)C2)C1 | -23.42%
Cc1nc(C)n(C2CCCN(C(=O)c3csnn3)C2)n1 (configuration not stated) | 53.45%
CCC(C)N1CCC2(CC1)CN(c1cncnc1)C(=O)CO2 (configuration not stated) | 51.55%
O=c1c2cccc(F)c2ncn1CCN1CCNCC1 | 65.76%

SMILES | INHIBITION
CC(=O)NC1CCCN(C(=O)NCc2cc[nH]n2)C1 (configuration not stated) | 45.83%
COc1ccc(C2CCCN2C(=O)NCCNc2ccccn2)cc1 (configuration not stated) | -34.82%
COc1ccc(NC(=O)C(c2cccc(F)c2)N2CCOCC2)cc1 (configuration not stated) | 26.65%
Cc1cccc(C(=O)Nc2ccc(OC3CCN(C)CC3)cc2)c1 | 11.63%
CC1CCN(C(=O)c2cc(NC(=O)c3ccccc3)n(C)n2)CC1 | -57.06%
CCNc1ncc(CN2C[C@H](C3CC3)[C@@H](N)C2)cn1 | -35.18%
O=C(CCn1ccc2cc(Br)ccc21)NCc1ccc(C(=O)O)cc1 | -4.69%
O=C1C[C@H]2[C@@H](CCN2C(=O)Cc2cccs2)N1Cc1cccnc1 | 55.7%
O=C(COC[C@@]12CCC[C@@H]1CN(C1CCCC1)C2)N1CCCC1 | -9.14%
O=C(CCCN1CCCCC1)N1CCN(C(=O)c2ccc[nH]2)CC1 | 2.7%
O=C(C1=CCCC1)N1C[C@H](OCc2cccnc2)[C@H]2OCCC[C@H]21 | 31.46%
Cc1nccn1-c1ccc(=O)n(CCNC(=O)c2ccncc2)n1 | -45.03%
CC(C)(C)c1n[nH]cc1CNCC1CCN(C2CC2)C1 (configuration not stated) | 10.43%
CN(Cc1ccncc1)C1CC2(CCN(c3ncc(F)cn3)CC2)C1 | -20.67%
CNS(=O)(=O)CCNC(=O)c1coc(COc2ccc(F)cc2)n1 | -38.4%
CCS(=O)(=O)N1CCC(c2nnc(CN3CCOCC3)n2C)CC1 | 37.3%
O=C(CN1CCN(c2ncccn2)[C@@H]2CS(=O)(=O)C[C@@H]21)N1CCCCC1 | 14.19%
COCC1CCN(S(=O)(=O)c2ccc(C(=O)NCC(F)F)cc2)C1 (configuration not stated) | 15.44%
CC(=O)N1N=C(c2ccccc2)OC1C(=O)NCCc1ccc(C)cc1 (configuration not stated) | 34.18%
Cc1nc(S(=O)(=O)N2CCc3[nH]nc(CCC(C)C)c3C2)cn1C | 26.75%
CCCS(=O)(=O)N1C[C@@H]2C[C@H](C(=O)N3CCOCC3)[C@H](C1)O2 | 32.59%
CCc1ccc(CN2CCCC(CO)(CCOC)C2)cc1 (configuration not stated) | 22.74%

SMILES | INHIBITION
CC(NCC1CCN(CCO)CC1)c1ccc(OC(F)(F)F)cc1 (configuration not stated) | 47.68%
COc1ccc2c(ccn2CCC(=O)/N=c2\[nH]nc(C3CCCO3)s2)c1 (configuration not stated) | 1.57%
CC(C)CC(=O)NCc1cccc(OCCN(C)C2CCOCC2)c1 | 74.08%
CCCS(=O)(=O)N1Cc2c(ncn2Cc2ccccc2)C[C@H]1C(=O)OC | 39.73%
CC(C)c1nccn1CCC(=O)N1CCCC1c1cccn1C (configuration not stated) | 22%
Cc1ncsc1C(=O)NC1CCN(CCC(=O)Nc2ccccc2)CC1 | 1.02%
CS(=O)(=O)c1ccc(O[C@H]2COCCN(Cc3ccncc3)C2)cc1 | 50.91%
CCc1ccc(NC(=O)N2C[C@@H]3C[C@H](C(=O)NC4CCC4)[C@H](C2)O3)cc1 | 25.08%
CN1CCCCc2c1nc1c(c2N)CCCC1 | 14.11%
COc1ccc(C(=O)NS(=O)(=O)c2cccc(C#N)c2)cc1 | 66.2%
CC(C)c1nnc2n1CC(CNC/C=C/c1ccccc1)CC2 (configuration not stated) | 4.8%
COCc1ncc(-c2nccn2CCN(C)C)cn1 | -24.39%
CC(=O)N1CCN(c2cc(CCNC(=O)C(C)C)nc(C3CC3)n2)CC1 | 27.39%
O=C(CCc1ccccc1)NCC(O)c1c(F)cccc1F (configuration not stated) | -17.44%
N#Cc1ncn(CCC(=O)Nc2ccc(Cl)cc2F)n1 | 5.52%
CS(=O)(=O)N1CCN2C(=O)N(C3CCOCC3)C[C@H]2C1 | 35.89%
CCc1nn(-c2cc(Oc3cc(C)ccc3C)nc(C)n2)c(N)c1C#N | 16.91%
CCc1nnc2n1CCN(Cc1csc(NC(C)=O)n1)C2 | -5.09%
Nc1cc(C(=O)N2CCC(Oc3cccc(C(F)(F)F)c3)CC2)ccn1 | 72.05%
